Screening results (PubChem)
An excerpt weighted towards active compounds, which were near 2.9% of everything screened.
Nrf2 activator: activators of Nrf2 (ARE) signaling; AREc32 ARE-luciferase reporter (MCF7-derived line), luminescence, 24 h; Potency, µM (series often up to 46.1 µM), inactives show at the highest dose activation, actives largely listed as activators; 0.31% of 410,000 active; AID 624171; also: % of control where 0% means no effect; nearly all actives have a fitted effect of over 65% in size
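AREc32 cells carrying an ARE-driven firefly luciferase reporter were seeded at 1000 cells/well in OPTI-MEM with 5% FBS, then exposed to compound for 24 hr at 37 deg C. Luminescence was read with Steady-Glo after 30 min at RT.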
ATXN viability: cell viability loss in ATXN counter-screen. 0.49% of 400,000 active. Potency, µM (titrated, usually from 56.7 µM), actives largely listed as cytotoxic. S2 cells (HEK-293 line with an ATXN2-luciferase reporter) viability, CellTiter-Fluor protease fluorescence, 24 h. AID 651635; also: nearly all actives have a fitted effect of over 40% in size
Nrf2 block: blocks Nrf2 signaling. A549 ARE-Fluc reporter, luciferase luminescence, 18-24 h. Potency, µM (top dose mostly 46 µM), inactives show top-dose activity change, negative = inhibition, hits mostly inhibitors. 2.1% of 360,000 active. AID 504444; also: % is scaled to controls: 0 for no effect and ±100 for the full control effect; nearly all actives have a fitted effect of over 60% in size
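Concentration-response testing used A549 ARE_Fluc cells at 5000 cells/well. Following an 18-24 h compound incubation, viability was read by fluorescence (Ex 405/Em 525) and luciferase output by luminescence.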
A549 tox: A549 cytotoxicity, counter-screen for Nrf2 inhibitors; A549 ARE-Fluc cells, CellTiter-Fluor viability, 18-24 h; Potency, µM (highest dose often 46 µM), for the others: at the top dose activity change, negative = cytotoxicity, usual class: inhibitors; 0.16% of 390,000 active; AID 504648; also: % is scaled to controls: 0 for no effect and ±100 for the full control effect
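Cytotoxicity counterscreen: CellTiter-Fluor fluorescence was measured in A549 ARE_Fluc cells after 18-24 h of compound exposure in a concentration series. The subsequent BugLite luminescent read reports ARE-luciferase activity.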
ATXN2 expr inh: reduces ATXN2 reporter expression in HEK-293 cells; HEK-293 ATXN2-luciferase reporter, luminescence, 24 h; Potency, µM (titrated, usually from 57 µM), for the others: at the highest dose activity change, negative = inhibition, actives largely listed as inhibitors; 0.72% of 360,000 active; also: % is scaled to controls: 0 for no effect and ±100 for the full control effect; nearly all actives have a fitted effect of over 55% in size
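ATXN2-luciferase reporter cells (luciferase flanked by upstream and downstream ATXN2 gene portions) were treated 24 h at 37 °C with compounds at up to 57 uM. SteadyGlo luminescence gave expression; GF-AFC fluorescence gave viability.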
* hit, by the source's call; i = inactive; ? = inconclusive; · = not tested or not shown; [ ] = remark or other dose. Calls follow the shape of the dose curve; as a rule, active = well fitted curve in the direction sought with a large enough effect; inconclusive = small, poorly fitted or top-dose-only effect, or another doubt; inactive = no such curve, though single readings can be large; an effect the other way counts as inactive or inconclusive. Potency is read from the fitted curve at half-maximal effect.

SMILES	Nrf2 activator	ATXN viability	Nrf2 block	A549 tox	ATXN2 expr inh
C[C@H]1[C@@H](O)[C@@H](C)/C=C\C=CCC\C=C/C=C\C=C/C=C[C@@H](O[C@H]2O[C@@H](C)[C@@H](O)[C@@H](N)[C@@H]2O)C[C@@H]2O[C@@](O)(C[C@@H](O)[C@H]2C(=O)O)C[C@@H](O)[C@@H](O)CC[C@@H](O)C[C@@H](O)C[C@@H](O)CC(=O)O[C@H]1C	·	i	·	·	·
O=c1[nH]c(=O)n(CCC2=CCCCC2)c(O)c1/C=N/Nc1ccccc1	0%	i	23µM*	-13%	-1%
CC(N[C@H]1C[C@H]1c1ccccc1)c1ccc2c(c1)OCCO2 (stereo partly drawn)	·	·	·	·	9%
CCOC(=O)CN1C(=O)N[C@@H](c2cccc(C(F)(F)F)c2)C(C(C)=O)=C1C	1%	i	?	4%	5%
Cc1ccc(-c2nc3c(=O)n(C)c(=O)nc-3n(C)n2)cc1	·	·	3.3µM*	2.9µM*	·
CC(=O)OCC1=C(C(=O)O)N2C(=O)[C@@H](N)[C@H]2SC1	·	i	·	·	0%[25.6 µM]
C[C@]12CCC3C(CCC4=CC(O)CC[C@@]43/C=N/O)C1(O)CCC2C1=CC(=O)OC1 (stereo partly drawn)	-3%	i	?	-6%	?
O=C(CSC1c2ccccc2-c2ccccc21)N/N=C/c1ccccc1O	4%	i	5.2µM*	21µM*	?
CCOc1ccc(-n2c(-c3ccoc3)nc3ccccc3c2=O)cc1	-1%	i	·	-1%	-14%
CCOC(=O)c1cnc(N2CC2)nc1N	0%	28µM*	3%	-21%	16µM*
CCOc1ccc(CCNC(=O)c2ccc(-n3c(C)cc4c3CCCC4)cc2)cc1OCC	?	·	0%	-2%	·
N=C1/C(=C\c2ccc(OC(=O)c3ccccc3Cl)cc2)C(=O)N=C2SC(N3CCOCC3)=NN12	5%	i	?	-14%	·
COc1ccc2c(c1)/C(=C/c1cnc[nH]1)C(=O)N2	-2%	?	18µM*	?	?
O=C(C(=O)N1CCOCC1)c1cn(CCCOc2ccccc2)c2ccccc12	0%	i	8%	0%	3%
COc1cccc(-n2nnc3c(sc4nc(C)cc(C)c43)c2=O)c1	3%	·	?	8%	·
Cc1ccc(C(=O)n2c(N)nc3ccccc32)cc1	-3%	i	?	1%	2.8µM*
COc1ccc(S(=O)(=O)N(C)C[C@H]2Oc3c(NC(=O)NC4CCCCC4)cccc3C(=O)N([C@H](C)CO)C[C@@H]2C)cc1	4%	?	-22%	-19%	?
CCOc1ccc(S(=O)(=O)N(CC(=O)NCc2ccccc2OC)c2ccccc2)cc1	0%	i	16µM*	-28%	-23%
CCN1CCN(C(=O)Cc2c(C)n(C(=O)c3ccc(Cl)cc3)c3ccc(OC)cc23)CC1	3%	?	0%	1%	-13%
C=CCCC[C@@H]1OC(=O)CNC(=O)C([C@@H](C)CC)NC(=O)[C@@H]2CCCN2C(=O)C([C@@H](C)CC)OC(=O)[C@H](Cc2ccccc2)N(C)C(=O)[C@H](C(C)C)NC(=O)C1(C)C (stereo partly drawn)	-2%	?	·	·	32µM*
O=C(N[C@H]1N=C(c2ccccc2F)c2cccc3c2N(CC3)C1=O)c1cc2ccccc2[nH]1	·	?	·	·	46%
CNC(C)CC1CCCCC1 (stereo not drawn)	·	i	·	·	·
O=P(Oc1ccccc1)(Oc1ccccc1)C(Nc1ccccc1)c1ccccc1 (stereo not drawn)	0%	i	21µM*	-16%	8%
CC(Cc1ccccc1)NCCC(=O)NC(C)Cc1ccccc1 (stereo not drawn)	0%	i	6%	-2%	·
COC(=O)C1=C(c2ccc(F)cc2OCc2ccccc2)C[C@@H]2CC[C@H]1N2C(=O)NCc1ccccc1OC	6%	?	?	-15%	0%
SMILES	Nrf2 activator	ATXN viability	Nrf2 block	A549 tox	ATXN2 expr inh
COc1ccc(C(=O)Nc2sc3c(c2C(=O)O)CC(C)(C)OC3)cc1	0%	i	8.2µM*	-20%	8%
COc1cccc(N2CCN(c3c4c(nc5nncn35)CCC4)CC2)c1	0%	·	16µM*	-16%	·
CCOc1ccc(C(=O)N2CCC(c3noc(-c4ccc(S(=O)(=O)N5CCCC5)cc4)n3)CC2)cc1	-1%	·	15µM*	-17%	·
C[C@H]1CCC/C=C/[C@@H]2C[C@H](O)C[C@H]2[C@@H](O)/C=C/C(=O)O1	3%	?	0.26µM*	?	?
O=C(Cc1ccc(S(=O)(=O)N2CCCC2)s1)N1CCN(c2ccc(F)cc2)CC1	-1%	i	18µM*	-12%	·
CCOC(=O)[C@]12Cc3cc(OC)ccc3[C@H]1N(C1CCCCC1)C(=O)c1ccccc12	-3%	7.1µM*	·	·	4.5µM*
O=[N+]([O-])c1ccc(CNCCc2ccccc2)cc1	0%	i	1%	-1%	·
Nc1nc(F)nc2c1ncn2[C@@H]1O[C@H](CO)[C@@H](O)[C@H]1O	-2%	3.2µM*	0.92µM*	?	2.5µM*
O=[N+]([O-])c1oc2ccc3ccccc3c2c1CCO	7%	?	18µM*	?	?
O=C1NC(=O)C(=Cc2ccc(SC3CCCCC3)o2)C(=O)N1	13%	·	17%	-12%	18µM*
CCOC(=O)[C@]12Cc3cc(OC)ccc3[C@H]1N(C(C)C)C(=O)c1cc(OC)ccc12	-4%	14µM*	·	·	?
Nc1ccc2ccc3cccc[n+]3c2c1	4%	·	13µM*	?	-23%
CN(Cc1cccc(-c2ccncc2)c1)C(=O)Oc1ccc([N+](=O)[O-])cc1	4%	32µM*	·	·	25µM*
Cc1oc(-c2cccc(Cl)c2)nc1CN1CCC(C(=O)NCCCN2CCN(c3ccc(F)cc3)CC2)CC1	6%	i	?	11%	-31%
COC(=O)C1=C(c2ccccc2OCc2ccccc2)C[C@@H]2CC[C@H]1N2C(=O)NCc1ccc(Br)cc1	-1%	?	21µM*	-17%	-24%
CCCCCCCCCCCC[N+](C)(C)CCOc1ccccc1	·	?	·	·	32µM*
O=C(COc1ccc(S(=O)(=O)N2CCCCC2)cc1)N1CCN(Cc2ccccc2)CC1	0%	i	?	-10%	-11%
C=CCn1c(O)c(C=Nc2ccc(F)cc2)c(=O)[nH]c1=O	-1%	i	-9%	3%	-6%
C[N+]1(C)CCO[C@](O)(c2ccc(-c3ccc([C@]4(O)C[N+](C)(C)CCO4)cc3)cc2)C1	·	i	·	·	·
CCOC1=C2[C@@H](CN(S(=O)(=O)c3ccccc3C)[C@H]2c2ccc(Cl)cc2)[C@H]2C(=O)NC(=O)[C@H]2C1	4%	?	·	·	-9%
